Publication PMC7862700, “An all-to-all approach to the identification of sequence-specific readers for epigenetic DNA modifications on cytosine”

Tests used:
Experiment in all cases: DAPPL (digital affinity profiling via proximity ligation, sequencing); 10 mM Tris-HCl pH 7.5, 50 mM NaCl, 1 mM DTT, 4% glycerol, room temperature, 30 min; GST-TFs on glutathione beads, 16-mer random dsDNA library, 0.1% formaldehyde crosslink after washing; high values mean tight binding
FEV = biological target: T1, FEV (Homo sapiens, UniProt Q99581 1-238); conditions: protein: recombinant; tags: N-terminal GST; dsDNA, one strand shown
T1 sequence: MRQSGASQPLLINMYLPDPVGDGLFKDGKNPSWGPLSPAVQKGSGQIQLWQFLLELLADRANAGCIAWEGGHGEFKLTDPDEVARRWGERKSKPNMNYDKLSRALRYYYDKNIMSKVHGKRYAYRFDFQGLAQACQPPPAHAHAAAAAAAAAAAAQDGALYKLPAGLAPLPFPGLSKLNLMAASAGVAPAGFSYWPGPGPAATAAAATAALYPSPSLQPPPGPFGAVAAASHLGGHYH
How it was run: (§1)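 A tag-only sample was pooled with DNA-barcoded human transcription factors that had been expressed in yeast as GST fusions and captured on glutathione beads. The pools were incubated for 30 min at room temperature with 200 nmole of a random double-stranded 16-mer DNA library in Tris/NaCl/DTT/glycerol buffer, then washed, crosslinked with 0.1% formaldehyde, proximity-ligated (BsaI/T4 ligase, 1 h, 37 °C), PCR-amplified and sequenced on an Illumina NextSeq500. Binding signal is each hexamer's read frequency for a factor divided by its frequency for the tag-only sample.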

ETV5 = ETV5 (Homo sapiens, UniProt P41161 1-510); conditions: protein: recombinant; tags: N-terminal GST; dsDNA, one strand shown
ETV5, sequence (P41161 whole entry): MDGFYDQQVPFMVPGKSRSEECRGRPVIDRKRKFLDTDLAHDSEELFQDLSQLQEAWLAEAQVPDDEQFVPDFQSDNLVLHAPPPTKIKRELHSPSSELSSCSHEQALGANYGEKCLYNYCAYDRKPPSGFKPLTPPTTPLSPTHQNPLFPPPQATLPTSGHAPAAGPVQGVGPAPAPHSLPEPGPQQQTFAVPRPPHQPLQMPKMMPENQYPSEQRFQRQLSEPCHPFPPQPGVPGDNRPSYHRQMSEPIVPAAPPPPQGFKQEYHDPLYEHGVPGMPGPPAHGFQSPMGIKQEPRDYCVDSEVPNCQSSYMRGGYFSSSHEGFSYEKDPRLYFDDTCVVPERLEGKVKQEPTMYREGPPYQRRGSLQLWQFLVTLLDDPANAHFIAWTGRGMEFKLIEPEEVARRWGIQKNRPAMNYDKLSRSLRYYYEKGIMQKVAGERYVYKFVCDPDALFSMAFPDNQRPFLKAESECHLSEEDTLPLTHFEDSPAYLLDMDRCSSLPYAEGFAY
How it was run: as §1

HSF1 = HSF1 (Homo sapiens, UniProt Q00613 1-529); conditions: protein: recombinant; tags: N-terminal GST; chain copies: 3; dsDNA, one strand shown
HSF1, sequence (Q00613 whole entry): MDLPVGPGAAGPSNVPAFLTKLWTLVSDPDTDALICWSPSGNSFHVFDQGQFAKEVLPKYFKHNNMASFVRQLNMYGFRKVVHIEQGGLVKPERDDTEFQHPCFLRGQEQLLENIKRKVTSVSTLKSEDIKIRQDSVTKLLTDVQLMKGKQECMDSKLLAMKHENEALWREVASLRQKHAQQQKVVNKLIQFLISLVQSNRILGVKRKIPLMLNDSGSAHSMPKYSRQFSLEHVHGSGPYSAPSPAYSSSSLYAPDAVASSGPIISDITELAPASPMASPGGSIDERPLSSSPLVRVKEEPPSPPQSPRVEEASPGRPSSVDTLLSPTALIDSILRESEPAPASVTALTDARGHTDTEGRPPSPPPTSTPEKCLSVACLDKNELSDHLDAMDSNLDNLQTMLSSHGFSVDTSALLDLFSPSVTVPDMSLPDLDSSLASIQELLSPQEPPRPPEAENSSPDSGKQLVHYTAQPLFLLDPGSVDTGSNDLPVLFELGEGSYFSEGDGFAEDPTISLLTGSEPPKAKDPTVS
How it was run: as §1

SPIC = biological target: T2, SPIC (Homo sapiens, UniProt Q8N5J4 1-248); conditions: protein: recombinant; tags: N-terminal GST; dsDNA, one strand shown
T2 sequence: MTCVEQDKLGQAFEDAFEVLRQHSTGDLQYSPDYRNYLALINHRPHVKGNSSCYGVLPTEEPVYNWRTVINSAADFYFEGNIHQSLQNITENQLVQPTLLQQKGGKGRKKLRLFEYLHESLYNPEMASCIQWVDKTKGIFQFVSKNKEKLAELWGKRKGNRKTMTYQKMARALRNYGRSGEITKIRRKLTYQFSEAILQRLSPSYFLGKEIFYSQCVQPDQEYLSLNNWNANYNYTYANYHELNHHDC
How it was run: as §1

ELF4 = ELF4 (Homo sapiens, UniProt Q99607 1-663); conditions: protein: recombinant; tags: N-terminal GST; dsDNA, one strand shown
ELF4, sequence (Q99607 whole entry): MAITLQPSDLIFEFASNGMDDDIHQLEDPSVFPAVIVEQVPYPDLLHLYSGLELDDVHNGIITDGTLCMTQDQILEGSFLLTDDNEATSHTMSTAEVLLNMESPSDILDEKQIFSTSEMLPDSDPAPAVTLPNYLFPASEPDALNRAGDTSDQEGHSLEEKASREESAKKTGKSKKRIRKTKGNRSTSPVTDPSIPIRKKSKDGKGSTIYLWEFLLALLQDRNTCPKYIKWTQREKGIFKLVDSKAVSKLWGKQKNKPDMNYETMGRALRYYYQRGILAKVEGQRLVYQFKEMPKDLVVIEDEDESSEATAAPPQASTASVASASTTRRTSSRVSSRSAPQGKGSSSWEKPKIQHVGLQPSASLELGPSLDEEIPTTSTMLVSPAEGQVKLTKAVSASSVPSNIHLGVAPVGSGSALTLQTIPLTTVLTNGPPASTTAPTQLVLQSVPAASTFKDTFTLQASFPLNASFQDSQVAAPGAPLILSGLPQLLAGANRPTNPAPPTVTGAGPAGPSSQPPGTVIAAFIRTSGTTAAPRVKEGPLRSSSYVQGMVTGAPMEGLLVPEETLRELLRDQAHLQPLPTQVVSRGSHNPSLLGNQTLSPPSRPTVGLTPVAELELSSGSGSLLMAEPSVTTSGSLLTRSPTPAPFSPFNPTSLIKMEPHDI
How it was run: as §1

ELK4 = biological target: T3, ELK4 (Homo sapiens, UniProt P28324-2 1-405); conditions: protein: recombinant; tags: N-terminal GST; dsDNA, one strand shown
T3 sequence: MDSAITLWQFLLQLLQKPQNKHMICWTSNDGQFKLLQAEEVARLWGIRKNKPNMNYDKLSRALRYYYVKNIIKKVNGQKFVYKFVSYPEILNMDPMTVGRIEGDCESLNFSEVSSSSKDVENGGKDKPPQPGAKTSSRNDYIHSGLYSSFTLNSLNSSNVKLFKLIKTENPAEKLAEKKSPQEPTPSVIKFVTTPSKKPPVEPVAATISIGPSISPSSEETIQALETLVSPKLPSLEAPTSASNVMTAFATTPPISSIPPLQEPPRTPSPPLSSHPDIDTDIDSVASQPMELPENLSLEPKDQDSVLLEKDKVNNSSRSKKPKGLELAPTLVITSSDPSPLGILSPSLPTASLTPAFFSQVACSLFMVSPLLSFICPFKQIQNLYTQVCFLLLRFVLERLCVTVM
How it was run: as §1

ETV2 = biological target: T4, ETV2 (Homo sapiens, UniProt O00321 1-342); conditions: protein: recombinant; tags: N-terminal GST; dsDNA, one strand shown
T4 sequence: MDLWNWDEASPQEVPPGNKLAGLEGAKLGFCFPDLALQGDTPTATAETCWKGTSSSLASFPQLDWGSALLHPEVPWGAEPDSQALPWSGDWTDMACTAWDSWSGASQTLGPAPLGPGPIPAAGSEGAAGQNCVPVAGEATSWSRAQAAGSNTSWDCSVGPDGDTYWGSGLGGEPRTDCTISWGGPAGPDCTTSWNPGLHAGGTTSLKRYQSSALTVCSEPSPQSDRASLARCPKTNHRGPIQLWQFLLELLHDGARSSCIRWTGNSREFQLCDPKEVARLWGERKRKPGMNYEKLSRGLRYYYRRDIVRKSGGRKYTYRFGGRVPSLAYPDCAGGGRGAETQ
How it was run: as §1

ELF3 = biological target: T5, ELF3 (Homo sapiens, UniProt P78545 1-371); conditions: protein: recombinant; tags: N-terminal GST; dsDNA, one strand shown
T5 sequence: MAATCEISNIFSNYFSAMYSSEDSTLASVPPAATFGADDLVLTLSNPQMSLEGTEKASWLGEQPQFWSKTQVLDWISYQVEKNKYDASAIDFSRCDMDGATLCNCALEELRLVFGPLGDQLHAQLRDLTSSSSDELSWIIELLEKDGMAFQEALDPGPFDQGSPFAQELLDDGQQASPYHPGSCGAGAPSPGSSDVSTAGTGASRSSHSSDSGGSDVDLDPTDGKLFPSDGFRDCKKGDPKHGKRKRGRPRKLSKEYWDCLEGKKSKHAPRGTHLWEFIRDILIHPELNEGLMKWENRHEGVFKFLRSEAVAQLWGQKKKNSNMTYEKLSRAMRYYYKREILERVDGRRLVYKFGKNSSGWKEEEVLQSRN
How it was run: as §1

CRX = CRX (Homo sapiens, UniProt O43186 1-299); conditions: protein: recombinant; tags: N-terminal GST; dsDNA, one strand shown
CRX, sequence (O43186 whole entry): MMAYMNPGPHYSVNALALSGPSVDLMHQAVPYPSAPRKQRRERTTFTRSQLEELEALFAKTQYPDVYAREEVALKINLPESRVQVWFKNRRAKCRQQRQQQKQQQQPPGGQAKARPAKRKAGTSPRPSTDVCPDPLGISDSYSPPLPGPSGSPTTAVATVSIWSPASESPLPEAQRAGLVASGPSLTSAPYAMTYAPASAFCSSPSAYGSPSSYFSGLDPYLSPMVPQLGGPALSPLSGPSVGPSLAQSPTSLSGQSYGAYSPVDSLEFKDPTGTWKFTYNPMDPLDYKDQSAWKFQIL
How it was run: as §1

ETV1 = ETV1 (Homo sapiens, UniProt P50549 1-477); conditions: protein: recombinant; tags: N-terminal GST; dsDNA, one strand shown
ETV1, sequence (P50549 whole entry): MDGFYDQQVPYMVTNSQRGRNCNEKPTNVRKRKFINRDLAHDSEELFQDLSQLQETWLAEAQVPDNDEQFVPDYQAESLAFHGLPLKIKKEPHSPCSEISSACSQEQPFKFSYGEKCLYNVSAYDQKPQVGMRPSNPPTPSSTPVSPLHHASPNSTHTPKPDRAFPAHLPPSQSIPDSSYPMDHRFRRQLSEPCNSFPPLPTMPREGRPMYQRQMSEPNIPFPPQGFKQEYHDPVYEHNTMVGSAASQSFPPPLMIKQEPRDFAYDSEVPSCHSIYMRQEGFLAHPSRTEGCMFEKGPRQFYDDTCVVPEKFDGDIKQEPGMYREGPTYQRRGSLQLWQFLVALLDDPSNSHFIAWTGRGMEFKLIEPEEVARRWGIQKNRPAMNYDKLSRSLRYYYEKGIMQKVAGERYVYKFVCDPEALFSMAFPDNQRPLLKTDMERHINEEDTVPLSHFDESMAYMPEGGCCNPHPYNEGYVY
How it was run: as §1

GCTTAT
binding signal (FEV): 1.21 fold enrichment (6-mer frequency, TF over GST control)
binding signal (ETV5): 1.23 fold enrichment (6-mer frequency, TF over GST control)
binding signal (HSF1): 1.89 fold enrichment (6-mer frequency, TF over GST control)
binding signal (SPIC): 1.42 fold enrichment (6-mer frequency, TF over GST control)
binding signal (ELF4): 1.23 fold enrichment (6-mer frequency, TF over GST control)
binding signal (ELK4): 1.28 fold enrichment (6-mer frequency, TF over GST control)
binding signal (ETV2): 1.11 fold enrichment (6-mer frequency, TF over GST control)
binding signal (ELF3): 1.29 fold enrichment (6-mer frequency, TF over GST control)
binding signal (CRX): 2.89 fold enrichment (6-mer frequency, TF over GST control)
binding signal (ETV1): 1.35 fold enrichment (6-mer frequency, TF over GST control)
